# A structure can be active in one record and inactive in another. Calls of active or inactive are those of the source. How the source made its calls: active means hit-call score of the fitted dose curve at least 0.9, where 1 is the maximum; inactive means score below 0.9.
# How the values were obtained:
# [1] = read-out: Transforming growth factor beta 1 (TGFb1), TGFB1 (gene 7040); assay: BSK_KF3CT_TGFb1: BioMAP Diversity Plus: KF3CT Assay for Transforming growth factor beta 1 (TGFb1) Biomarker Activity (AID 2283072); conditions: primary human keratinocytes with fibroblasts; actives raise or lower the signal
# Method in brief: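 Signal changes in either direction, relative to DMSO, define activity here. TGF-b1 is read by ELISA from a human keratinocyte-fibroblast co-culture 24 h post-dose.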
# [2] = read-out: C-C motif chemokine 2 (Homo sapiens) (UniProt P13500); assay: BSK_KF3CT_MCP1: BioMAP Diversity Plus: KF3CT Assay for Monocyte Chemoattractant Protein 1 (MCP1/CCL2) Biomarker Activity (AID 2283073); conditions: primary human keratinocytes with fibroblasts; actives raise or lower the signal
# Method in brief: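 Keratinocytes and foreskin fibroblasts were co-cultured, dosed with chemical, and sampled 24 h later. MCP-1 was quantified by ELISA, and the endpoint was analyzed with bidirectional fitting using DMSO as negative control.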
# [3] = read-out: Matrix Metallopeptidase 9 (MMP9), MMP9 (gene 4318); assay: BSK_KF3CT_MMP9: BioMAP Diversity Plus: KF3CT Assay for Matrix Metallopeptidase 9 (MMP9) Biomarker Activity (AID 2283074); conditions: primary human keratinocytes with fibroblasts; actives raise or lower the signal;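 on AC50: MMP9 protein level quantified by ELISA in the co-culture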
# Method in brief: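 Keratinocyte plus foreskin fibroblast human primary skin co-culture was dosed with chemical and MMP-9 was quantified by ELISA 24 h later. Bidirectional curve fitting used DMSO as negative control and activity baseline.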
# [4] = read-out: urokinase plasminogen activator (uPA), PLAU (gene 5328); assay: BSK_KF3CT_uPA: BioMAP Diversity Plus: KF3CT Assay for urokinase plasminogen activator (uPA) Biomarker Activity (AID 2283075); conditions: primary human keratinocytes with fibroblasts; actives raise or lower the signal
# Method in brief: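 Human keratinocyte plus foreskin fibroblast primary co-culture exposed to chemical for 24 h. uPA levels were quantified by ELISA, and activity was fitted bidirectionally against a DMSO negative-control baseline.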
# CD40, CD40 (gene 958) [5] = assay: BSK_LPS_CD40: BioMAP Diversity Plus: LPS Assay for CD40 Biomarker Activity (AID 2283076); conditions: primary human HUVEC with PBMC; actives raise or lower the signal
# Method in brief: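 CD40 signal, measured by ELISA, is fitted in both directions relative to DMSO vehicle. The system is an LPS-driven human vascular primary co-culture of endothelial cells and PBMC, sampled 24 h after compound addition.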
# [6] = read-out: E-selectin (Homo sapiens) (UniProt P16581); assay: BSK_LPS_Eselectin: BioMAP Diversity Plus: LPS Assay for Eselectin Biomarker Activity (AID 2283077); conditions: primary human HUVEC with PBMC; actives raise or lower the signal
# Method in brief: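 Signal of E-selectin, detected by ELISA, served as the endpoint; cells were umbilical vein endothelium with PBMC, read 24 h after treatment. DMSO defined baseline, and both increases and decreases were fitted.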
# [7] = read-out: Interleukin-8 (IL8), CXCL8 (gene 3576); assay: BSK_LPS_IL8: BioMAP Diversity Plus: LPS Assay for Interleukin-8 (IL8) Biomarker Activity (AID 2283078); conditions: primary human HUVEC with PBMC; actives raise or lower the signal
# Method in brief: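 Endothelial cells and PBMC from human donors are co-cultured, treated with chemicals and LPS, then assayed for IL-8 by ELISA after 24 h. Parallel SRB staining (0.1% SRB after 10% TCA fixation, 560 nm) flags cytotoxicity.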
# [8] = read-out: Monocyte Chemoattractant Protein-1 (MCP1), CCL2 (gene 6347); assay: BSK_LPS_MCP1: BioMAP Diversity Plus: LPS Assay for Monocyte Chemoattractant Protein-1 (MCP1) Biomarker Activity (AID 2283081); conditions: primary human HUVEC with PBMC; actives raise or lower the signal
# Method in brief: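 LPS-stimulated HUVEC/PBMC co-culture; chemical, 24 h; MCP-1 by ELISA; bidirectional fit vs DMSO; cytotoxicity via SRB (0.1% stain, 10% TCA fix, 560 nm) in parallel wells.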
# [9] = BSK_LPS_PGE2: BioMAP Diversity Plus: LPS Assay for Prostaglandin E2 (PGE2) Biomarker Activity (AID 2283082); conditions: primary human HUVEC with PBMC; actives raise or lower the signal;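 on AC50: secreted prostaglandin E2 measured by ELISA in LPS-stimulated co-culture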
# Method in brief: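 Endpoint derived from bidirectional curve fitting versus DMSO of ELISA-measured PGE2 in LPS-stimulated human primary vascular co-culture (HUVEC with PBMC) harvested at 24 h.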
# [10] = read-out: Macrophage colony-stimulating factor (MCSF), CSF1 (gene 1435); assay: BSK_LPS_MCSF: BioMAP Diversity Plus: LPS Assay for Macrophage colony-stimulating factor (MCSF) Biomarker Activity (AID 2283083); conditions: primary human HUVEC with PBMC; actives raise or lower the signal
# Method in brief: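 Compound is added to a human vascular primary co-culture of umbilical vein endothelium and blood mononuclear cells. After 24 h, M-CSF is quantified by ELISA. Signal changes are fitted in both directions against DMSO.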
# [11] = read-out: Tissue Factor, F3 (gene 2152); assay: BSK_LPS_TissueFactor: BioMAP Diversity Plus: LPS Assay for Tissue Factor Biomarker Activity (AID 2283084); conditions: primary human HUVEC with PBMC; actives raise or lower the signal
# Method in brief: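 In this co-culture system of umbilical vein endothelium with PBMC, stimulated with LPS, cell-surface CD142 is detected by ELISA at 24 h. Endpoint values derive from bidirectional fitting, DMSO serving as baseline.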
# [12] = read-out: Tumor necrosis factor (Homo sapiens) (UniProt P01375); assay: BSK_LPS_TNFa: BioMAP Diversity Plus: LPS Assay for Tumour Necrosis Factor alpha (TNFa) Biomarker Activity (AID 2283085); conditions: primary human HUVEC with PBMC; actives raise or lower the signal
# Method in brief: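 Primary human vascular co-culture of HUVEC and PBMC; TNFa ELISA 24 h after treatment, analysed as increase or decrease relative to DMSO control.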
# [13] = read-out: Vascular cell adhesion molecule 1 (VCAM1), VCAM1 (gene 7412); assay: BSK_LPS_VCAM1: BioMAP Diversity Plus: LPS Assay for Vascular cell adhesion molecule 1 (VCAM1) Biomarker Activity (AID 2283086); conditions: primary human HUVEC with PBMC; actives raise or lower the signal
# Method in brief: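 Primary human vascular co-culture (umbilical vein endothelium plus PBMC) stimulated with LPS received chemical; 24 h later VCAM-1 was read by ELISA. Overt cytotoxicity was assessed by sulforhodamine B staining of parallel cultures at the same time point.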
# CD38, CD38 (gene 952) = assay: BSK_SAg_CD38: BioMAP Diversity Plus: SAg Assay for CD38 Biomarker Activity (AID 2283087); conditions: primary human HUVEC with PBMC; actives raise or lower the signal
# Method in brief: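 Fluorescence ELISA of cell-surface CD38 served as the read-out, with either increase or decrease fitted against DMSO controls. Cells were a human umbilical vein endothelium plus PBMC co-culture under SEB/TSST-1 stimulation, measured 24 h after dosing.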
# CD40, CD40 (gene 958) [14] = assay: BSK_SAg_CD40: BioMAP Diversity Plus: SAg Assay for CD40 Biomarker Activity (AID 2283088); conditions: primary human HUVEC with PBMC; actives raise or lower the signal
# Method in brief: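 Fluorescence ELISA read-out of CD40 from umbilical vein endothelium plus peripheral blood mononuclear cells, sampled 24 h after dosing. Values come from bidirectional curve fitting with DMSO as baseline.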
# CD69, CD69 (gene 969) = assay: BSK_SAg_CD69: BioMAP Diversity Plus: SAg Assay for CD69 Biomarker Activity (AID 2283089); conditions: primary human HUVEC with PBMC; actives raise or lower the signal;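 on AC50: cell surface CD69 protein quantified by ELISA with fluorescence detection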
# Method in brief: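 Endothelial/PBMC co-culture; chemical added; 24 h incubation; CD69 ELISA with fluorescence detection; bidirectional fit vs DMSO.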
# [15] = read-out: Monocyte Chemoattractant Protein-1 (MCP1), CCL2 (gene 6347); assay: BSK_SAg_MCP1: BioMAP Diversity Plus: SAg Assay for Monocyte Chemoattractant Protein-1 (MCP1) Biomarker Activity (AID 2283090); conditions: primary human HUVEC with PBMC; actives raise or lower the signal
# Method in brief: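 MCP-1 levels in the endothelial–PBMC SAg co-culture were quantified by ELISA at 24 h post-dosing; both increases and decreases versus DMSO scored. Cytotoxicity monitored by SRB total protein in parallel cultures.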
# [16] = BSK_LPS_SRB: Viability Assessment in the BioMAP Diversity Plus: LPS Assay (AID 2283079); conditions: primary human HUVEC with PBMC;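 further: total protein by sulforhodamine B absorbance as a cytotoxicity measure; measured one day after compound addition; fitted in both directions against DMSO so loss or gain of signal counts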
# Method in brief: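 Overt cytotoxicity was gauged by sulforhodamine B total-protein staining in a primary human vascular endothelial and mononuclear cell co-culture 24 h post-dosing. Activity was fitted in both directions relative to DMSO.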
# [17] = read-out: Interleukin-1 alpha (IL1a), IL1A (gene 3552); assay: BSK_LPS_IL1a: BioMAP Diversity Plus: LPS Assay for Interleukin-1 alpha (IL1a) Biomarker Activity (AID 2283080); conditions: primary human HUVEC with PBMC; actives raise or lower the signal
# Method in brief: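 Measured: IL-1 alpha via ELISA at 24 h in LPS-activated human umbilical vein endothelium–PBMC co-culture. Baseline: DMSO, bidirectional fitting.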
# Tumor necrosis factor (Homo sapiens), sequence (P01375 whole entry, looked up): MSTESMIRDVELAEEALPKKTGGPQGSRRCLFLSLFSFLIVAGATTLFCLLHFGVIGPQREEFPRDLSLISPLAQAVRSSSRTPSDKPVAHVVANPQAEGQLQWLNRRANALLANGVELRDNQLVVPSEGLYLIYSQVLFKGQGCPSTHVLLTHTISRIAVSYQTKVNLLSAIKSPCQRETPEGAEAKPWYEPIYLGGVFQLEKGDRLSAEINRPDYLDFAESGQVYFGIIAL
# E-selectin (Homo sapiens), sequence (P16581 whole entry, looked up): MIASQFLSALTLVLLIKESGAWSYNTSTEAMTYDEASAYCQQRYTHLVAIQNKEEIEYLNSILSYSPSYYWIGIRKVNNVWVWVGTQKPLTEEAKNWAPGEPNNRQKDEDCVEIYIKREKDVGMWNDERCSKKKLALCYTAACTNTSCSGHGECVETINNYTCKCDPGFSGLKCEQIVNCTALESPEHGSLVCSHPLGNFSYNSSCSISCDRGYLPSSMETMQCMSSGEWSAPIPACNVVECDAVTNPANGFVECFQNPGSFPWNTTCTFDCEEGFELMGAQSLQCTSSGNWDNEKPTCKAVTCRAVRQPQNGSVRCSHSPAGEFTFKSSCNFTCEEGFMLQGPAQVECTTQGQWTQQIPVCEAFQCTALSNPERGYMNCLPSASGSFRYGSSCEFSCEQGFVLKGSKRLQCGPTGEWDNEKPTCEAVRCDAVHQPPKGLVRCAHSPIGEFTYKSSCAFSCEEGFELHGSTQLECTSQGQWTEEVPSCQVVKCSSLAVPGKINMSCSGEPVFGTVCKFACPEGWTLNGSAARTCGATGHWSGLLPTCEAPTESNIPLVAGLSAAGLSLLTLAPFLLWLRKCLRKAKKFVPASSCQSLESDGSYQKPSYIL
smiles,measurement,setting,value
COP(=S)(OC)Oc1c(Cl)cc(C)cc1Cl,outcome,[1],inactive
same,outcome,[2],inactive
same,AC50,[3],20 µM (active)
same,outcome,[4],inactive
same,outcome,"CD40, CD40 (gene 958) [5]",inactive
same,outcome,[6],inactive
same,outcome,[7],inactive
same,outcome,[8],inactive
same,outcome,[9],inactive
same,outcome,[10],inactive
same,outcome,[11],inactive
same,outcome,[12],inactive
same,AC50,[13],13.8 µM (active)
same,outcome,"CD38, CD38 (gene 952)",inactive
same,outcome,"CD40, CD40 (gene 958) [14]",inactive
same,outcome,"CD69, CD69 (gene 969)",inactive
same,outcome,[15],inactive
NC(=O)O,outcome,[1],inactive
same,outcome,[2],inactive
same,outcome,[3],inactive
same,outcome,[4],inactive
same,outcome,"CD40, CD40 (gene 958) [5]",inactive
same,outcome,[6],inactive
same,outcome,[7],inactive
same,outcome,[8],inactive
same,outcome,[9],inactive
same,outcome,[10],inactive
same,outcome,[11],inactive
same,outcome,[13],inactive
same,outcome,"CD38, CD38 (gene 952)",inactive
same,outcome,"CD40, CD40 (gene 958) [14]",inactive
same,outcome,"CD69, CD69 (gene 969)",inactive
same,outcome,[15],inactive
OCc1ccco1,outcome,[1],inactive
same,outcome,[2],inactive
same,outcome,[3],inactive
same,outcome,[4],inactive
same,outcome,"CD40, CD40 (gene 958) [5]",inactive
same,outcome,[6],inactive
same,outcome,[7],inactive
same,outcome,[16],inactive
same,outcome,[8],inactive
same,outcome,[9],inactive
same,outcome,[10],inactive
same,outcome,[11],inactive
same,outcome,[13],inactive
same,outcome,"CD38, CD38 (gene 952)",inactive
same,outcome,"CD40, CD40 (gene 958) [14]",inactive
same,outcome,"CD69, CD69 (gene 969)",inactive
same,outcome,[15],inactive
CC(=O)OC(c1ccccc1)C(Cl)(Cl)Cl (stereo not given),outcome,[2],inactive
same,outcome,[3],inactive
same,outcome,[4],inactive
same,outcome,"CD40, CD40 (gene 958) [5]",inactive
same,outcome,[6],inactive
same,outcome,[7],inactive
same,outcome,[8],inactive
same,outcome,[9],inactive
same,outcome,[10],inactive
same,outcome,[11],inactive
same,outcome,[12],inactive
same,outcome,[13],inactive
same,outcome,"CD38, CD38 (gene 952)",inactive
same,outcome,"CD40, CD40 (gene 958) [14]",inactive
same,AC50,"CD69, CD69 (gene 969)",14.2 µM (active)
same,outcome,"CD69, CD69 (gene 969)",inactive
same,outcome,[15],inactive
CC12CC1(C)C(=O)N(c1cc(Cl)cc(Cl)c1)C2=O (stereo not given),outcome,[1],inactive
same,outcome,[2],inactive
same,outcome,[3],inactive
same,outcome,[4],inactive
same,outcome,"CD40, CD40 (gene 958) [5]",inactive
same,outcome,[6],inactive
same,outcome,[7],inactive
same,outcome,[16],inactive
same,outcome,[8],inactive
same,outcome,[9],inactive
same,outcome,[10],inactive
same,outcome,[11],inactive
same,outcome,[13],inactive
same,outcome,"CD38, CD38 (gene 952)",inactive
same,outcome,"CD40, CD40 (gene 958) [14]",inactive
same,outcome,"CD69, CD69 (gene 969)",inactive
same,outcome,[15],inactive
O=C(O)C(Cl)(Cl)Cl,outcome,[1],inactive
same,outcome,[2],inactive
same,outcome,[3],inactive
same,outcome,[4],inactive
same,outcome,"CD40, CD40 (gene 958) [5]",inactive
same,outcome,[6],inactive
same,outcome,[7],inactive
same,outcome,[17],inactive
same,outcome,[8],inactive
same,outcome,[9],inactive
same,outcome,[10],inactive
same,outcome,[11],inactive
same,outcome,[13],inactive
same,outcome,"CD38, CD38 (gene 952)",inactive
same,outcome,"CD40, CD40 (gene 958) [14]",inactive
same,outcome,"CD69, CD69 (gene 969)",inactive
same,outcome,[15],inactive
O=C(O)CCC(F)(C(F)(F)F)C(F)(F)F,outcome,[2],inactive
same,outcome,[3],inactive
same,outcome,[4],inactive
same,outcome,"CD40, CD40 (gene 958) [5]",inactive
same,outcome,[6],inactive
same,outcome,[7],inactive
same,outcome,[8],inactive
same,outcome,[9],inactive
same,outcome,[10],inactive
same,outcome,[11],inactive
same,outcome,[12],inactive
same,outcome,[13],inactive
same,outcome,"CD38, CD38 (gene 952)",inactive
same,outcome,"CD40, CD40 (gene 958) [14]",inactive
same,outcome,"CD69, CD69 (gene 969)",inactive
same,outcome,[15],inactive
Oc1cccc2cccnc12,AC50,[1],2.35 µM (active)
same,AC50,[2],2 µM (active)
same,AC50,[3],2.46 µM (active)
same,AC50,[4],2.74 µM (active)
same,outcome,"CD40, CD40 (gene 958) [5]",inactive
same,outcome,[6],inactive
same,outcome,[7],inactive
same,outcome,[17],inactive
same,outcome,[8],inactive
same,AC50,[9],11.4 µM (active)
same,outcome,[10],inactive
same,outcome,[11],inactive
same,outcome,[12],inactive
same,AC50,[13],3.97 µM (active)
same,outcome,"CD38, CD38 (gene 952)",inactive
same,outcome,"CD40, CD40 (gene 958) [14]",inactive
same,outcome,"CD69, CD69 (gene 969)",inactive
same,outcome,[15],inactive

# Source: PubChem BioAssay (EPA / NIEHS)
